We go through 21 compounds from PubChem BioAssay (NCI).

The nature of assay [1]: NCI Yeast Anticancer Drug Screen. Data for the rad50 strain (AID 155).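 Note: 0% = growth of vehicle-only cultures of the same strain.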 The conditions noted are these: S. cerevisiae rad50 strain growth inhibition; at 50.0 µM; stronger effect = higher value. The method, boiled down: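 DNA repair mutant yeast, compound exposure, growth read-out; inhibition is taken relative to vehicle.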
The nature of assay [2]: NCI Yeast Anticancer Drug Screen. Data for the mec2-1 strain (AID 157). The conditions noted are these: S. cerevisiae mec2-1 strain, at 50.0 µM, stronger effect = higher value. The essentials:
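mec2-1 yeast strain, carrying an alteration in DNA damage repair or cell cycle control, was exposed to compounds; growth inhibition was measured relative to vehicle-treated controls.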

Assay [3] is described as follows: NCI Yeast Anticancer Drug Screen. Data for the sgs1 mgt1 strain (AID 161).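 Note: 0% = growth of cultures given vehicle only.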 Particulars: S. cerevisiae sgs1 mgt1 strain, at 50.0 µM, stronger effect = higher value. The essentials:
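Growth of a repair-deficient yeast mutant was monitored after compound treatment and expressed as inhibition relative to vehicle-treated cultures.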

A short description of assay [4]: NCI Yeast Anticancer Drug Screen. Data for the cln2 rad14 strain (AID 165).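 Note: 0% = growth equal to vehicle treated cultures.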 Particulars: S. cerevisiae cln2 rad14 strain, at 50.0 µM, stronger effect = higher value. The essentials: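 Yeast carrying cln2 and rad14 alterations (cell cycle control and DNA damage repair) were exposed to compounds. Growth inhibition was measured against vehicle-treated controls.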
Assay [5] is described as follows: NCI Yeast Anticancer Drug Screen. Data for the bub3 strain (AID 167). Particulars: S. cerevisiae bub3 mutant strain, at 50.0 µM, stronger effect = higher value. The essentials:
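In this screen, a yeast mutant lacking normal mitotic checkpoint function is challenged with compound. Relative growth versus vehicle gives the inhibition value.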

Assay [6] can be described thus: NCI Yeast Anticancer Drug Screen. Data for the mlh1 rad18 strain (AID 175). The conditions noted are these: S. cerevisiae mlh1 rad18 strain growth inhibition; at 50.0 µM; stronger effect = higher value. The method, boiled down: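 Growth inhibition of the yeast strain was measured after compound exposure and expressed relative to vehicle-treated controls. The strain carries defined defects in DNA damage repair.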

About 79,000 compounds went through this panel and 15% of them were active in at least one assay; those are over-represented in the sample as a whole. A number with no mark means an inactive call. Active and inactive are the calls of the source. Cut-off read from the data, not from the text of the source: active = growth inhibition above about 70%; inactive = the rest.

As to `Nc1cccc(SC2CC(=O)N(c3ccc4c(c3)OCO4)C2=O)c1` (stereo unspecified), the growth inhibition in assay [1] is 90.4% (active); in assay [2] it was 92.8% (active); in assay [3], 91.5% (active); in assay [4], 79.2% (active); in assay [5], 91.7% (active); in assay [6], 85.3% (active).
As for `CCc1cccc(C(C)CC)c1NC(=O)CC1C(=O)Nc2ccccc2S1=O` (stereo unspecified), the growth inhibition in assay [1] was 15.2%; in assay [2], 0.65%; in assay [3], 7.2%; in assay [4] it was 18.1%; in assay [5], 32.5%; in assay [6] it was 15.2%.
Turning to `C=C1c2nc3ccccc3n2C=C(c2ccc(Cl)cc2)N1c1ccc(OC)cc1`, the growth inhibition in assay [1] is -3.95%; in assay [2] it was 23.4%; in assay [3] it was 19.8%; in assay [4], 11.4%; in assay [5] it was 7.7%; in assay [6], 40.2%.
For the compound `N#C/C(=N\NC(=O)c1ccccc1Cl)c1ccccc1Cl`, the growth inhibition was 89.5% (active) in assay [1]; 79.3% (active) in assay [2]; 83% (active) in assay [3]; 82.2% (active) in assay [4]; 67.3% in assay [5]; 77.8% (active) in assay [6].
Regarding `CC(=O)Nc1nc(NC(C)=O)c2nc(C)cnc2n1`, the growth inhibition in assay [1] is 4.45%; in assay [2], 20.6%; in assay [3] it was -2.35%; in assay [4], 24.4%; in assay [5], 10.6%; in assay [6] it was 25.2%.
For `COc1ccc(OC)c(C(=O)CCCCCCCCC(=O)c2cc(OC)ccc2OC)c1`, the growth inhibition in assay [1] is 27.2%; in assay [2], 8%; in assay [3], 3.85%; in assay [4] it was 25.4%; in assay [5], -3.95%; in assay [6], 7.25%.
Turning to `COC(=O)[C@]1(C)CCC[C@@]2(C)[C@H]1CC=C1C=C(C(C)C)CC[C@@H]12`, the growth inhibition in assay [1] is 50%; in assay [2], 1.15%; in assay [3] it was 22.8%; in assay [4] it was 4.6%; in assay [5], -1.95%; in assay [6], 24.4%.
Regarding `CCC(=O)Oc1ccccc1OC(=O)CC`, the growth inhibition in assay [1] is 35.9%; in assay [2], 18.3%; in assay [3] it was 21%; in assay [4], 11.6%; in assay [5] it was 1.9%; in assay [6], 45.2%.
Turning to `O=C1C2C3C=CC(C3)C2C(=O)N1c1ncc([N+](=O)[O-])s1` (stereo unspecified), the growth inhibition in assay [1] was 17.8%; in assay [2], -6.85%; in assay [3], 26.9%; in assay [4] it was -57.9%; in assay [5] it was -14.2%; in assay [6], 12.3%.
Turning to `CCOC(=O)/C=C/n1c2ccccc2c(=O)c2cc(OC)ccc21`, the growth inhibition in assay [1] is -3.25%; in assay [2] it was -13.6%; in assay [3], -18.8%; in assay [4], 3.6%; in assay [5], -8.95%; in assay [6] it was -2.4%.
Consider `CCOc1c(N=Nc2ccccc2OC)c(-c2ccccc2)nn1C(=S)S`, for which the growth inhibition in assay [1] was 33.4%; in assay [2], 42%; in assay [3], 24.8%; in assay [4], 5.75%; in assay [5] it was 66.7%; in assay [6], 18.9%.
For the compound `O=C(O)CCSc1nc2c(=O)[nH][nH]c(=O)c2n1Cc1ccccc1`, the growth inhibition in assay [1] is 7.2%; in assay [2] it was -13.2%; in assay [3], 7.05%; in assay [4], -53.1%; in assay [5], -0.75%; in assay [6], 9.7%.
Turning to `O=c1c2ccccc2nnn1OCc1ccccc1`, the growth inhibition is 24.5% in assay [1]; 3.1% in assay [2]; 11% in assay [3]; -39.5% in assay [4]; -12.3% in assay [5]; 3.95% in assay [6].
For `COc1cc(C=O)cc(Br)c1O`, the growth inhibition is 13.3% in assay [1]; -3.55% in assay [2]; 34.1% in assay [3]; -8.45% in assay [4]; -19.7% in assay [5]; 34.4% in assay [6].
`Cc1ccc(N=Cc2ccccc2O)cc1.[Co]`: the growth inhibition was -18.9% in assay [1]; 14.9% in assay [2]; -2.75% in assay [3]; 14.2% in assay [4]; 1.45% in assay [5]; -11.1% in assay [6].
Turning to `Nc1nc(Nc2ccccc2)nc(SCc2ccccc2)n1`, the growth inhibition in assay [1] is 9.7%; in assay [2] it was 5.45%; in assay [3], -5.5%; in assay [4], -33.5%; in assay [5], 0.15%; in assay [6], 13.7%.
Consider `Cc1cc([N+](=O)[O-])cc(C)c1N`, for which the growth inhibition in assay [1] was 1.6%; in assay [2] it was -11%; in assay [3] it was 3.3%; in assay [4] it was -15%; in assay [5], -4.5%; in assay [6], 7.15%.
For `CCOC(=O)C1(C)CCC(C(=O)OC)C1=O` (stereo unspecified), the growth inhibition was -36.1% in assay [1]; -31.1% in assay [2]; -54.8% in assay [3]; -5.45% in assay [4]; -59.6% in assay [5]; -18.1% in assay [6].
For `O=NC1C(Cl)C2CC1C1COCC21` (stereo unspecified), the growth inhibition in assay [1] was -16%; in assay [2] it was -9.55%; in assay [3] it was -9.05%; in assay [4], -30.1%; in assay [5], 1%; in assay [6] it was -7.05%.
For `N#Cc1nnn(-c2ccccc2)n1`, the growth inhibition is 24.2% in assay [1]; 13.5% in assay [2]; 2.9% in assay [3]; -15.7% in assay [4]; 4% in assay [5]; 22.5% in assay [6].
For the compound `CC(C)(C)c1ccc2c(c1)C(O)(C#Cc1ccccc1)c1ccccc1C2(O)C#Cc1ccccc1` (stereo unspecified), the growth inhibition in assay [1] is 11.6%; in assay [2], -7.5%; in assay [3], 1.5%; in assay [4], 9.35%; in assay [5] it was 0.05%; in assay [6], 14.1%.
